The values below come from PubChem BioAssay (NCATS).

Results filed as inconclusive are left out. Where a call stands in place of a potency, no number is given. Activity calls are given as the source filed them. The call rests on the fitted dose curve; in most records, active means well fitted inhibition curve with a large enough effect; inconclusive means small, poorly fitted or top-dose-only effect; inactive means flat fitted curve, though single readings scatter.

Sequence of Calcium and integrin-binding protein 1 (Homo sapiens) (Q99828 whole entry, looked up): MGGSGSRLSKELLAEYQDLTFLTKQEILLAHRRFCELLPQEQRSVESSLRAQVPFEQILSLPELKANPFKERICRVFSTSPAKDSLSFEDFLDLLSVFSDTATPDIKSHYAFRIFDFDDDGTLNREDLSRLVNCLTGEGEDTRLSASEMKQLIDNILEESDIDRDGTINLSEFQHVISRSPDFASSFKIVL

The assay has as its target Calcium and integrin-binding protein 1 (Homo sapiens) (UniProt Q99828). Put plainly: Primary qHTS for Identification of Calcium Integrin Binding Protein 1 (CIB1) Competitor (AID 1508620).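 Further: GST tagged CIB1 binding a fluorescein labelled alphaIIb integrin peptide tracer; top concentration of the series differs between compounds.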 The settings on record: CIB1-GST / FITC-alphaIIb peptide fluorescence polarization; series mostly up to 57.7 µM. The method in brief: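 CIB1-GST (1 uM final) and compound incubated 15 min at room temperature before adding FITC-alphaIIb peptide tracer (100 nM final). Competition for binding read by fluorescence polarization (ex 480, em 540) after another 15 min at room temperature.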
In the case of `COC(=O)C1=CO[C@@H](O[C@@H]2O[C@H](CO)[C@@H](O)[C@H](O)[C@H]2O)[C@@H]2C(CO)=CC[C@H]12`, the Potency result was “inactive”.

As to `Cc1noc2c1-c1ccccc1C(c1ccc(Cl)cc1)=N[C@H]2CC(N)=O`, the Potency result is “inactive”.

As for `C/C(=C\CC/C(C)=C/CC[C@]1(C)CCc2cc(O)cc(C)c2O1)CC/C=C(\C)C(=O)O`, the Potency entry is “inactive”.

As for `CC(=O)OC/C(=C/C(=O)O)CC[C@@H]1C(CO)=CC[C@@H]2C(C)(C)CCC[C@@]12C`, the Potency result is “inactive”.

Take `CC1=C[C@H]2[C@@H](CC1=O)[C@H](C)C[C@H](O)[C@H]2C(C)C`: the Potency result is “inactive”.

With `C=C(CO)C(=O)O[C@H]1C[C@@]23O[C@@H]2CC/C(=C/[C@H]2OC(=O)C(=C)[C@H]12)CO[C@H]3O`, the Potency entry is “inactive”.

`OCC1=C[C@@H](O)[C@@H]2C=CO[C@@H](O[C@@H]3O[C@H](CO)[C@@H](O)[C@H](O)[C@H]3O)[C@H]12`: the Potency entry was “inactive”.

As to `C/C=C1/CC2C(=O)Nc3cc(O)c(OC)cc3C(=O)N2C1` (stereo not given), the Potency result was “inactive”.

Take `CCC(=O)OCC(=O)[C@@]1(OC(=O)CC)[C@@H](C)C[C@H]2[C@@H]3CCC4=CC(=O)C=C[C@]4(C)[C@@]3(F)[C@@H](O)C[C@@]21C`: the Potency result is “inactive”.

Regarding `C=C1CC/C=C(/CO)C(=O)C[C@@H]2[C@@H]1C[C@@]2(C)COC(C)=O`, the Potency entry is “inactive”.

Take `CC1(C)CC[C@]2(C(=O)O)CC[C@]3(C)C(=CCC4[C@@]5(C)C[C@H](O)[C@H](O[C@@H]6O[C@H](CO)[C@@H](O)[C@H](O)[C@H]6O)[C@@](C)(CO)C5[C@H](O)C[C@]43C)[C@@H]2C1` (stereo not given in full): the Potency entry was “inactive”.

Consider `C/C=C(\C)C(=O)O[C@H]1C=CC(=O)O[C@H]1/C=C/[C@H](O)[C@@H](C)O`, for which the Potency result was “inactive”.

Take `C=C(C(=O)OC)[C@]12O[C@@](C)(CC[C@@]3(O)/C(=C\C)C(=O)O[C@]3(C)C[C@@H]1OC(=O)C(CO)CN1CCCC1C(=O)O)CC2=O` (stereo not given in full): the Potency result was “inactive”.

On to `Cc1ccc([C@@H]2CC=C(C(=O)O)[C@H](c3ccc(C(C)(C)C)cc3)N2S(=O)(=O)c2ccc(C)cc2)cc1`, for which the Potency entry is “inactive”.

Regarding `COc1c2c(c(C)c3c1C(=O)OC3)OC1(C)CC(O)C34OC(OC)(CC(O)C3(C)C1C2)OC4(C)C` (stereo not given), the Potency result was “inactive”.

Turning to `C/C=C(\C)C(=O)OC1C2(O)CC3=C4CC(=O)OC(c5ccoc5)C4(C)CCC3C(C)(C2=O)C(C(OC(C)=O)C(=O)OC)C1(C)C` (stereo not given), the Potency entry is “inactive”.

For `C/C=C/C=C/C1=C2C(=O)C3(C)C4C(C(=O)CC(O)/C=C/C)=C(O1)C1(C)C2C2(C)OC1(O)C4(C)OC23O` (stereo not given), the Potency result is “inactive”.

As to `COC(=O)/C=C/c1ccc(O[C@@H]2O[C@H](CO)[C@@H](O)[C@H](O)[C@H]2O)cc1`, the Potency result was “inactive”.

Regarding `C=C[C@H]1[C@H](O[C@@H]2O[C@H](CO)[C@@H](O)[C@H](O)[C@H]2O)OC=C(C(=O)OC)[C@H]1CCO`, the Potency entry was “inactive”.

`CC1CCCCCCCc2cc(O)cc(O)c2C(=O)O1` (stereo not given): the Potency result is “inactive”.
